Assay results published in PubChem BioAssay (EPA / NIEHS).
Results filed as inconclusive are left out. Activity calls are given as the source filed them. The calls were made as follows, unless noted: active = hit-call score of the fitted dose curve at least 0.9, where 1 is the maximum; inconclusive = response in the unintended direction; inactive = score below 0.9.

System: not listed separately
Assay: CCTE_Deisenroth_5AR_NBTE_donor: CCTE's 5alpha-reductase NanoBRET Target Engagement Assay […], Deisenroth Lab (AID 2284319; active = hit-call score of the fitted dose curve at least 0.9, where 1 is the maximum; inactive = score below 0.9)
Details: actives raise or lower the signal
How it was run: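 SRD5A2-NanoLuc, HEK293T, 20 h expression. Chemical 10 nM - 29.9 uM, 8 conc, duplicate; 3 h preincubation + 2 h testosterone tracer. Nano-Glo substrate plus extracellular NanoLuc inhibitor; donor lum 460 nm. DMSO baseline, bidirectional fit.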
In the case of O=C(O)c1ccccc1, the outcome is reported as “inactive”. In the case of CC1(C)C(C=C(Cl)Cl)C1C(=O)OCc1cccc(Oc2ccccc2)c1 (configuration not stated), the outcome is reported as “inactive”. In the case of CC(C)CCCCCCc1ccc(O)cc1, the outcome is reported as “inactive”. In the case of O=C(Nc1ccc([N+](=O)[O-])cc1Cl)c1cc(Cl)ccc1O, the outcome is reported as “inactive”.

System: not listed separately
Assay: CCTE_Deisenroth_5AR_NBTE_acceptor: CCTE's 5alpha-reductase NanoBRET Target Engagement Assay - Autofluorescence Screen, Deisenroth Lab (AID 2284321; active = hit-call score of the fitted dose curve at least 0.9, where 1 is the maximum; inactive = score below 0.9;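 also: compound fluorescence in the acceptor channel under 460 nm excitation flags autofluorescence artifacts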)
Details: actives raise or lower the signal
Experimental: CCTE_Deisenroth_5AR NBTE (5alpha-reductase NanoBRET Target Engagement Assay) is a cell-based, single-readout assay that uses HEK293T, a human kidney cell line, with measurements taken at 5 hours after chemical dosing in a 384 well plate. This assay includes a primary and secondary screen as well as an autofluorscence screen.CCTE_Deisenroth_5AR NBTE_acceptor is one of four assay components measured from the CCTE_Deisenroth_5AR NBTE assay. It is designed to make measurements of resonant fluorescence generated by bioluminescent energy transfer to a target fluorophore, as detected by fluorescence intensity emission signals using spectrometry technology.Data from the assay component CCTE_Deisenroth_5AR NBTE_acceptor was analyzed into 1 assay endpoint. This assay endpoint, CCTE_Deisenroth_5AR NBTE_acceptor, was analyzed with bidirectional fitting relative to DMSO as the negative control and baseline of activity. Using a type of inducible reporter, gain or loss-of-signal activity can be used to understand changes in the acceptor fluorescence as related to 5alpha-reductase catalytic function. Furthermore, this assay endpoint can be referred to as a secondary readout, because this assay has produced multiple assay endpoints where this one serves an artifact detection function.
Chemicals from the blinded ToxCast library were diluted 1000-fold in DMSO to an assumed nominal concentration of 100 uM. Samples were scanned in three independent runs (n=3) on a multi-mode plate reader at a fixed excitation wavelength of 460 nm with emission filter set at […]. For reference, tracer was included at DMSO-solubilized concentrations of 100 uM (the top tested concentration for each test chemical) and 600 nM (the final working concentration of the tracer probe).
In the case of O=C(O)c1ccccc1, the outcome is reported as “inactive”. With CC1(C)C(C=C(Cl)Cl)C1C(=O)OCc1cccc(Oc2ccccc2)c1 (configuration not stated) the outcome was “inactive”. In the case of CC(C)CCCCCCc1ccc(O)cc1, the outcome is reported as “inactive”. In the case of O=C(Nc1ccc([N+](=O)[O-])cc1Cl)c1cc(Cl)ccc1O, the outcome is reported as “inactive”.

System: SRD5A2 (gene 6716)
Assay: CCTE_Deisenroth_5AR_NBTE_ratio: CCTE's 5alpha-reductase NanoBRET Target Engagement Assay - Ratio, Deisenroth Lab (AID 2284322; active = hit-call score of the fitted dose curve at least 0.9, where 1 is the maximum; inactive = score below 0.9)
Details: actives raise or lower the signal
How it was run: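 SRD5A2-NanoLuc HEK293T; cmpd 10 nM-29.9 uM, 3 h preinc + testosterone tracer 2 h; NanoBRET ratio 650/460; bidirectional fit vs DMSO.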
With O=C(O)c1ccccc1 the outcome was “inactive”. In the case of CC1(C)C(C=C(Cl)Cl)C1C(=O)OCc1cccc(Oc2ccccc2)c1 (configuration not stated), the outcome is reported as “inactive”. For CC(C)CCCCCCc1ccc(O)cc1, the outcome was “inactive”. With O=C(Nc1ccc([N+](=O)[O-])cc1Cl)c1cc(Cl)ccc1O the outcome was “inactive”.

System: not listed separately
Assay: VALA_TUBHUV_Antagonist_TubuleLength: VALA Sciences human Umbilical Vein Endothelial Tubule Formation (TUBHUV) Antagonism Assay (AID 2284325)
Details: not given
How it was run: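 Tubule length was imaged via CD31 immunofluorescence after a further 3-day compound exposure in 10 ng/ml VEGF, following 3-day pre-culture of HUVEC with HDF at 1:3. Vehicle 0.1% DMSO; suramin (100 uM) inhibition control.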
For S=C(S)NCCNC(=S)S.[Mn+2].[S-]C([S-])=NCCN=C([S-])[S-].[Zn+2], the outcome was “inactive”. In the case of N[C@@H](Cc1cc(I)c(Oc2ccc(O)c(I)c2)c(I)c1)C(=O)O, the outcome is reported as “inactive”. For CC(C)(c1ccc(O)cc1)c1ccc(O)cc1, the AC50 was 75.1 µM (active). For CC(C)CCCCCCc1ccc(O)cc1, the outcome was “inactive”.

System: not listed separately
Assay: TAMU_PeakParms_SingleDonor1434_Asystole: Texas A&M University (TAMU) 1.5-hr Human Induced Pluripotent Stem Cell (iPSC)-derived Cardiomyocytes Calcium (Ca+2) Flux Assay for Cardiotoxicity: Asystole (quiescence of beating) (AID 2284328)
Details: not given
How it was run: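 Human iPSC-derived cardiomyocytes (donor 1434) were exposed to 0.2, 1, 10 and 100 uM compound in 0.5% DMSO for 90 min at 37C. Ca2+-dye fluorescence gave average peak frequency; POD is EC95, a 95% beat-rate drop versus DMSO.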
For CC(C)(c1ccc(O)cc1)c1ccc(O)cc1, the outcome was “inactive”. In the case of CC(=O)[C@H]1CC[C@H]2[C@@H]3CCC4=CC(=O)CC[C@]4(C)[C@H]3CC[C@]12C, the outcome is reported as “inactive”. In the case of O=C(O)c1ccccc1, the outcome is reported as “inactive”. With CC1(C)C(C=C(Cl)Cl)C1C(=O)OCc1cccc(Oc2ccccc2)c1 (configuration not stated) the outcome was “inactive”. In the case of COCCO, the outcome is reported as “inactive”. With c1ccc2[nH]c(-c3cscn3)nc2c1 the outcome was “inactive”.

System: Brachyury (BRA) Protein Expression, Deisenroth Lab, TBXT (gene 6862)
Assay: CCTE_Deisenroth_DEVTOX-GLR_legacy_Bra: (Legacy) CCTE's DevTox GLR-Endo Assay Evaluation of Brachyury (BRA) Protein Expression, Deisenroth Lab (AID 2284329; active = hit-call score of the fitted dose curve at least 0.9, where 1 is the maximum; inactive = score below 0.9)
Details: not given
How it was run: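 High-content imaging of fixed RUES2-GLR cells after a 48-hour differentiation with two compound exposures yields percent cells whose Bra signal exceeds pluripotent control median by 5x BMAD; values are baseline-corrected to DMSO.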
In the case of OB(O)O, the outcome is reported as “inactive”. For CC(C)(c1ccc(O)cc1)c1ccc(O)cc1, the AC50 was 49.5 µM (active). In the case of CCCCC(CC)COC(=O)c1ccccc1C(=O)O (configuration not stated), the outcome is reported as “inactive”.

System: not listed separately
Assay: CCTE_Deisenroth_DEVTOX-GLR_legacy_CellCount: (Legacy) Viability Assessment in CCTE's DevTox GLR-Endo Assay, Deisenroth Lab (AID 2284331; active = hit-call score of the fitted dose curve at least 0.9, where 1 is the maximum; inactive = score below 0.9)
Details: actives raise or lower the signal
How it was run: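 Viability is taken from imaged nuclei counts in fixed RUES2-GLR cultures after 48 h of differentiation under two 24 h-spaced chemical exposures, 10 concentrations from 1 nM to 200 uM, gain or loss versus DMSO baseline.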
In the case of OB(O)O, the outcome is reported as “inactive”. With CC(C)(c1ccc(O)cc1)c1ccc(O)cc1 the AC50 was 35.6 µM (active). For CCCCC(CC)COC(=O)c1ccccc1C(=O)O (configuration not stated), the AC50 was 112 µM (active).

System: not listed separately
Assay: IUF_NPC1_cytotoxicity_72hr: Cytotoxicity Assessment at 72 hours in the Leibniz Research Institute for Environmental Medicine (IUF) Neural Progenitor Cell Proliferation Assay (NPC1) (AID 2284332);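 also: rising LDH signal means more cytotoxicity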
Details: not given
How it was run: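 LDH in supernatant, resazurin→resorufin fluorescence (RFU), 72 h exposure, no re-dosing. Cells: primary hNPC spheres, one per well, EGF+FGF medium, 37C/5% CO2, pH 7.2-7.6. Fit: positive direction vs baseline and dynamic range.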
In the case of CSC(=O)c1cccc2nnsc12, the outcome is reported as “inactive”. In the case of S=C(S)NCCNC(=S)S.[Mn+2].[S-]C([S-])=NCCN=C([S-])[S-].[Zn+2], the outcome is reported as “inactive”. In the case of CCN(CC)C(=O)c1cccc(C)c1, the outcome is reported as “inactive”. With CC(C)(c1ccc(O)cc1)c1ccc(O)cc1 the outcome was “inactive”. For C#CCOC(=O)[C@@H](C)Oc1ccc(Oc2ncc(Cl)cc2F)cc1, the outcome was “inactive”. In the case of O=C(O)c1ccccc1, the outcome is reported as “inactive”. With CCCN(CCC)C(=O)SCC the outcome was “inactive”. In the case of S=C([S-])NCCNC(=S)[S-].[Mn+2], the outcome is reported as “inactive”. With Cc1nn(C)c(Oc2ccccc2)c1C=NOCc1ccc(C(=O)OC(C)(C)C)cc1 the outcome was “inactive”.
